In PubChem BioAssay (Tox21):
A number with no mark means an inactive call. The source made the active and inactive calls. The call rests on the fitted dose curve; in most records, active means well fitted activation curve with a large enough effect in the repeat runs; inconclusive means weak or mixed curves; inactive means flat fitted curve, though single readings scatter.

The compounds below were run against KiSS-1 receptor (Homo sapiens) (UniProt Q969F8) (assay: Human kisspeptin (KISS1R) small molecule agonists, calcium flux assay in KISS1R-HEK293 cells (AID 1920064)). Conditions: KISS1R-HEK293, calcium flux fluorescence, agonist; series mostly up to 76.8 µM.
Outline: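 Measures KISS1R agonism through calcium-sensitive dye fluorescence in stably transfected HEK293 cells, read for 3 min after pin-tool compound delivery; 15-point titrations in triplicate.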
On the % scale 0 is the no-effect control and ±100 the full control effect.

Sequence of KiSS-1 receptor (Homo sapiens) (Q969F8 whole entry, looked up): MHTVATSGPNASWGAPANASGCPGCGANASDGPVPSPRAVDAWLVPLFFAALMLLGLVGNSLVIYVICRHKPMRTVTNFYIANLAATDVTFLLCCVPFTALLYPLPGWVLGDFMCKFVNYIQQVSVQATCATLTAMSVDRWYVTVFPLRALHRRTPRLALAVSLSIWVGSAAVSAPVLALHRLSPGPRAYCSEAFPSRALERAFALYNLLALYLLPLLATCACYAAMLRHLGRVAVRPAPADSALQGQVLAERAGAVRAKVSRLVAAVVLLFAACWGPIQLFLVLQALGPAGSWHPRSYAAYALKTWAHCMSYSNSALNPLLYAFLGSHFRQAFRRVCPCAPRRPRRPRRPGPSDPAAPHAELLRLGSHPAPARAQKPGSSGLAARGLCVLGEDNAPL

SMILES | outcome | activation
COc1ccc(C(=O)c2ccc(OC)cc2O)c(O)c1 | inactive | 
CC(C)c1ccc(C(=O)N=C(N)N)cc1S(C)(=O)=O | inactive | 
Cc1ccc(N(CC2=NCCN2)c2cccc(O)c2)cc1 | inactive | 
CCC(C(=O)OCCN(CC)CC)c1ccccc1 (stereo unspecified) | inactive | 
COC(=O)c1cccc(Cl)c1 | inactive | 
Cc1cccc(C(C)(C)C)c1O | inactive | 
CCCCCCCCCCCCCCCCCCOS(=O)(=O)O | inactive | 
C[Si](C)(CCCN)O[Si](C)(C)CCCN | inactive | 
CCCCCCCCCCCCOC(=O)c1ccc(O)cc1 | inactive | 
O=C1N(c2ccccc2)c2ccccc2C1(Cc1ccncc1)Cc1ccncc1 | inactive | 
CCC(C=O)CC | inactive | 
Cc1ccc2c(Cl)cc(Cl)c(O)c2n1 | inactive | 
COc1ccc(CN(CCN(C)C)c2ncccn2)cc1 | inactive | 
CCN1CCCC1CN (stereo unspecified) | inactive | 
O=C1C(CCS(=O)c2ccccc2)C(=O)N(c2ccccc2)N1c1ccccc1 (stereo unspecified) | inactive | 
C/C(=N/NC(=O)c1ccncc1)C(=O)O | inactive | 
O=C1Nc2cc(Cl)ccc2Oc2ccccc21 | inactive | 
Clc1ccc2c(c1)CCc1cccnc1C2=C1CCNCC1 | inactive | 

SMILES | outcome | activation
CCC(=O)c1c(O)cc(O)cc1O | inactive | 
CC(C)(O)c1ccc(CNC(=O)c2cccnc2Oc2ccc(F)cc2)cc1 | inactive | 
COc1ccc2c(c1)C(=O)N(CCc1ccc(S(=O)(=O)NC(=O)NC3CCCCC3)cc1)C(=O)C2(C)C | inactive | 
CCCCCCCCN(C)CCCCCCCC | inactive | 
CC(C)(C)C(=O)O | inactive | 
Cc1ccc(-n2[nH]c(C)c(N=Nc3cccc(-c4cccc(C(=O)O)c4)c3O)c2=O)cc1C | inactive | 
CN(C)CC/C=C1/c2ccccc2COc2ccc(CC(=O)O)cc21 | inactive | 
C=Cc1ccccc1C=C | inactive | 
COc1ccc(/C=C/S(=O)(=O)NC(=O)c2ccc(C)cc2Cl)cc1 | inactive | 
O=C=NCc1cccc(CN=C=O)c1 |  | 0.462% [at 15.8 µM]
Cc1cc(S(=O)(=O)O)c(N)cc1Cl | inactive | 
Nc1ccc(S(=O)(=O)Nc2ccccc2)cc1 | inactive | 
O=Cc1ccc(F)c(Br)c1 | inactive | 
Cc1nc2ccccc2n1Cc1ccc(Cl)cc1 | inactive | 
CC(C)OC(=O)c1ccccc1 | inactive | 
C[N+]1(CC2COC(c3ccccc3)(C3CCCCC3)O2)CCCCC1 (stereo unspecified) | inactive | 
C=CC(=O)OCCOCCOC(=O)C=C | inactive | 
OCC(CO)(CO)COCC(CO)(CO)CO | inactive | 
